Bioassay records as filed in PubChem.
The sample as a whole holds a higher share of hits than the screen did.
ROMK mod: ROMK potassium channel modulators, primary screen, cell-based, thallium flux, MLSMR library. ATP-sensitive inward rectifier potassium channel 1 (Homo sapiens), P48048. Tet-inducible ROMK, thallium flux fluorescence; actives lie on both sides. B-score at 10 µM. 130,000 tested, 2% active;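 active means signal ratio slope over the read window, or its plate-corrected B-score, at least 3 SD from the plate mean, either direction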;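 further: B-score of the F/F0 ratio slope over 7 to 12 s after thallium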
Target sequence (P48048 whole entry, looked up): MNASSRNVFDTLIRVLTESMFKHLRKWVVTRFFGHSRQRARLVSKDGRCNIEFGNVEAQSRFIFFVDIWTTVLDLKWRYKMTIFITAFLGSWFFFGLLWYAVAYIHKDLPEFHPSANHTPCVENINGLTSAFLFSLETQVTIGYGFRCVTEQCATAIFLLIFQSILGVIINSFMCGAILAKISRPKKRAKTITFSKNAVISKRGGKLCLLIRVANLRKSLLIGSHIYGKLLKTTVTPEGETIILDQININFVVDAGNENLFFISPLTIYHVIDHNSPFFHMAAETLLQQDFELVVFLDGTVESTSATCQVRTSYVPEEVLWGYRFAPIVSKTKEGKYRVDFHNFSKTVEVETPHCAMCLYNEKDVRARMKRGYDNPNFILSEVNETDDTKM
Insulin prom inh: inhibitors of insulin promoter-driven GFP, primary screen, imaging, TRM-6 cells (human fetal islet line), eGFP reporter, cell count; reporter expression induced with tamoxifen; inhibition, % at 2 µM; 130,000 tested, 0.9% active; AID 1273, 2008;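 active means inhibition above the mean plus 3 SD, with well images judged a real hit on visual review, cut at about 60% in these data, passing the limit was not always enough; inconclusive means inhibition over the cutoff but images rejected on review; inactive means inhibition not above the cutoff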
Insulin prom up: insulin promoter activators in MIN6 cells, imaging, high-content screening, mouse beta cells; MIN6 insulin promoter-GFP reporter; stronger effect = higher value; z-score at 5 µM; 190,000 tested, 0.3% active; AID 1625, 2009;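 active means z-score above 3 at 5 µM with at least 500 cells counted in the well; inconclusive means wells under 500 cells, flagged as cytotoxic or low count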
Tb hexokinase: Trypanosoma brucei hexokinase 1 inhibitors, primary screen, biochemical, G6PDH-coupled NADH absorbance, MLSCN library. hexokinase 1 [Trypanosoma brucei]. recombinant TbHK1, G6PDH-coupled NADH A340. inhibition, % at 10 µM. 220,000 tested, 0.11% active;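 active means inhibition of 50% or more in the single-dose primary screen; inactive means inhibition below 50%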
HSV replic up: enhancers of HSV replication in host cells, fold increase, host cell viability | HSV replication augmentation in cells | maximum fold increase | 220,000 tested, 0.005% active | AID 1956, 2009; in the data active means maximum fold increase above about 1.5; inconclusive means no clear call, values can overlap the other calls; tested in PC3 cells
ROMK hit retest: ROMK channel modulator hit retest, confirmation, cell-based, thallium flux, duplicate, resupplied hits; fluorescence ratio; stronger effect = lower value; normalized thallium flux (F/F0 slope) at 10 µM; shares compounds with ROMK mod; 3,000 tested, 54% active; AID 1917, 2009;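 active means Flux at 10 µM at least 3 SD below or above vehicle control mean in one or both replicates; inconclusive means no clear call, values can overlap the other calls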
Of the large screens only hits and unclear results are named; the others gave an inactive call (follow-up assays come after a bar, where shown).

COc1cc(CNCCc2c[nH]c3ccccc23)ccc1OCc1ccccc1F	none (no result: ROMK mod, Insulin prom inh)
CCCCn1c(=N)n(CCOc2ccc(C)cc2)c2ccccc21	ROMK mod -3.5 (no result: HSV replic up) | ROMK hit retest 0.0505
COc1ccccc1NNC(=O)c1cc(C(C)(C)C)nn1Cc1ccccc1	none (no result: ROMK mod, Insulin prom inh) | ROMK hit retest 0.066
CCC(C)(C)c1ccc(OCCCC[n+]2cccc(C)c2)c(C(C)(C)CC)c1	ROMK mod -4.1, Insulin prom up inconclusive | ROMK hit retest 0.047
COc1cccc(CN2C(=O)c3cccc(N)c3C2=O)c1	ROMK mod -2.13 | ROMK hit retest 0.0568
C=CCOC(=O)C1=C(C)OC(N)=C(C#N)C1c1c(C)nn(-c2ccccc2)c1Cl (stereo not given)	ROMK mod -4 (no result: Insulin prom inh) | ROMK hit retest 0.059
Cc1ccccc1Cn1cc(C)c(=O)[nH]c1=O	ROMK mod 2.1 | ROMK hit retest inactive
CCC1C2CN(C(C)=O)CC=C2C(C#N)=C(N)C1(C#N)C#N (stereo not given)	none (no result: ROMK mod)
OC(COC(c1ccc(Cl)cc1)c1ccc(Cl)cc1)CN1CCCC1 (stereo not given)	ROMK mod -3.9 | ROMK hit retest 0.057
O=C1CC(/C=C/c2ccccc2)(C(=O)NC2CCCC2)N1c1ccc(S(=O)(=O)N2CCCC2)cc1 (stereo not given)	none
COc1ccc(NC(=O)NC23CC4(C)CC(C)(CC(C)(C4)C2)C3)cc1	none
COc1ccc(Cl)cc1NS(=O)(=O)c1ccc(OC)c(OC)c1	ROMK mod -3.07 | ROMK hit retest inactive
COC(=O)CSc1nc2nc(C)c(Br)cc2[nH]1	none
COc1ccccc1N1CCN(S(=O)(=O)c2ccccc2)CC1	none (no result: ROMK mod)
COc1ccc(C(C(=O)Nc2ccc(C(C)C)cc2)N(Cc2ccco2)C(=O)CC2NC(=O)NC2=O)cc1 (stereo not given)	none
CCOC(=O)Cc1csc(NC(=O)c2csc3c2CCCC3)n1	none (no result: ROMK mod) | ROMK hit retest inactive
COc1ccc(N2C(=O)CC2(/C=C/c2ccccc2OC)C(=O)NC2CCCC2)cc1 (stereo not given)	ROMK mod -4.7 (no result: Insulin prom up) | ROMK hit retest 0.054
CC(C)N1CC=C2C(C#N)=C(N)C(C#N)(C#N)[C@H](c3ccoc3)[C@H]2C1	HSV replic up inconclusive (no result: ROMK mod, Insulin prom up)
CC(=C/c1ccccc1)/C=C1/SC(N2CCOCC2)=NC1=O	none (no result: ROMK mod, HSV replic up) | ROMK hit retest 0.053
COC(=O)C1=NN(C(=O)c2ccc(Cl)cc2)C(O)(c2ccccc2)C1 (stereo not given)	HSV replic up inconclusive (no result: ROMK mod, Insulin prom inh)
Cc1c(N/C(=N/S(=O)(=O)c2ccc(Cl)cc2)c2ccccc2)c(=O)n(-c2ccccc2)n1C	none
Cc1c(Cl)cccc1NC(=O)CNC(=O)c1ccc(F)cc1	none (no result: ROMK mod) | ROMK hit retest inconclusive
Cc1cccc(C)c1-n1c(C)cc(/C=N/NC(N)=S)c1C	ROMK mod 2.82 | ROMK hit retest inactive
COc1ccccc1N=C(C)C1=C(O)CC(c2ccccc2)CC1=O (stereo not given)	ROMK mod 8 | ROMK hit retest inactive
COc1cccc(C(=O)CSc2nnc(-c3cc(OC)cc(OC)c3)o2)c1	ROMK mod 1.1 | ROMK hit retest inconclusive
O=[N+]([O-])c1cc(C(F)(F)F)ccc1NC1CCN(Cc2ccccc2)CC1	none (no result: Insulin prom inh)
O=C1c2cccc3c([N+](=O)[O-])ccc(c23)C(=O)N1c1ccccn1	none (no result: Insulin prom inh, HSV replic up)
O=C(/C=C/c1ccc(Br)cc1)N1CCN(c2cccc(C(F)(F)F)c2)CC1	none (no result: ROMK mod, Insulin prom inh) | ROMK hit retest inactive
CC[N+]1(C)CC2CCC(C)(C1)C2(C)C (stereo not given)	none (no result: Insulin prom up)
COc1cccc(CC2(CO)CCCN(Cc3c(C)cc(C)cc3-n3cccn3)C2)c1 (stereo not given)	ROMK mod -3.7 (no result: Insulin prom inh) | ROMK hit retest 0.055
COc1ccc(/C(=C/Nc2cccc(Br)c2)C(C)=O)cc1OC	none
COc1ccc(-n2c(C)c([N+](=O)[O-])c3ccc(O)c(CN(C)C)c32)cc1	none (no result: ROMK mod, HSV replic up) | ROMK hit retest 0.033
c1ccc(OCCCCn2cnc3ccccc32)cc1	none (no result: ROMK mod)
NC1=CC(=O)c2cccc3cccc1c23	ROMK mod -3.8 (no result: Insulin prom up) | ROMK hit retest 0.051
CCOC(=O)/C(C#N)=C/C=C1\C=Cc2ccccc2N1CC	HSV replic up inconclusive (no result: Insulin prom up)
O=[N+]([O-])c1ccc2c(c1)nc1n2CCN(C2CCCCC2)C1	ROMK mod -5.86 (no result: Insulin prom inh) | ROMK hit retest 0.0532
O=C(NCc1ccco1)c1cc(-c2ccc3c(c2)OCO3)on1	none
CCNc1ccc(S(=O)(=O)N(C)C)cc1NCC(=O)Nc1ccccc1F	none
CCOC(=O)N1CCC(N(CCN(C)C)C(=S)Nc2ccc(OCC)cc2)CC1	none
CCCCc1cn([C@@H](CCCCNC(=O)OC(C)(C)C)C(=O)N2CCN(C(=O)OC(C)(C)C)CC2)nn1	none (no result: ROMK mod, Insulin prom inh)
CCOc1ccc(NC2OCC(O)C(O)C2O)c([N+](=O)[O-])c1 (stereo not given)	ROMK mod -8.85 (no result: Insulin prom inh) | ROMK hit retest inactive
CCOc1ccc(CCNC(=O)COC(=O)/C=C/c2ccc(OCC#N)c(OC)c2)cc1OCC	none
O=C(Cc1csc(-c2ccccc2)n1)NCc1cccs1	none
CCOc1ccc(CNCCNC(=O)c2nonc2N)cc1	none
COc1cccc(CNC(=O)CCC2CCCN(C(=O)C3CCOCC3)C2)c1 (stereo not given)	none (no result: Insulin prom inh)
CC(=O)c1cccc(S(=O)(=O)NCCC(=O)O)c1	none (no result: Insulin prom inh)
COc1ccccc1N1CCN(c2ccc(-c3ccccc3)nn2)CC1	ROMK mod 2.47 | ROMK hit retest inactive
Cc1ccc(S(=O)(=O)N2CCC(=O)N(C(COCc3ccc(Cl)cc3)C(C)C)CC2)cc1 (stereo not given)	none
Cc1ccc(Cn2nnc3c(=O)n(CC(=O)NCc4ccccc4)cnc32)cc1	ROMK mod 2.3 | ROMK hit retest inactive
CCCCCOc1ccc(CSC(=N)N)cc1[N+](=O)[O-]	none (no result: ROMK mod) | ROMK hit retest 0.052
Cc1nc2sc(C(=O)c3ccccc3)c(N)c2c(C)c1C	none (no result: Insulin prom inh)
Cc1ccccc1CN1CCSc2sccc2C1=O	none (no result: Insulin prom inh)
CN(C)c1cc(-c2ccc([N+](=O)[O-])cc2)oc(=O)c1Cl	none (no result: ROMK mod, Insulin prom inh)
CCN(c1ccc(N=Cc2c(O)n(Cc3ccc(OC)cc3)c(=O)c3ccccc23)cc1)C(C)C	HSV replic up inconclusive (no result: ROMK mod)
CN1/C(=C/C=C(C#N)C#N)C=Cc2ccccc21	none (no result: ROMK mod, Insulin prom inh, Insulin prom up) | ROMK hit retest 0.047
CCn1c(SCC(=O)Nc2cc(C)on2)nnc1-c1ccco1	none
Cc1cc(-c2nn(-c3ccccc3F)cc2CN2CCN(c3ccncc3)CC2)c(C)s1	ROMK mod -3.05 (no result: Insulin prom inh) | ROMK hit retest 0.0635
COc1cc(/C=N/NC(=O)c2ccc(F)cc2)ccc1OC(=O)c1ccco1	none
Cc1ccc([N+](=O)[O-])c(OCCn2cnc3ccccc32)c1	ROMK mod -3 (no result: Insulin prom inh) | ROMK hit retest inconclusive
O=C(N[C@@H](Cc1ccccc1)C(=O)O)c1ccncc1	none (no result: ROMK mod, Insulin prom inh)
